M18AAP inhibitor: blocks P. falciparum M18 aspartyl aminopeptidase; recombinant PfM18AAP, H-Glu-NHMec fluorogenic cleavage; hit rate 1.2% among 290,000; inhibition, % at 7.35 µM; AID 1822;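 active = inhibition above the campaign mean inhibition over all tested compounds plus 3 SD, cut at about 28% in these data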
ALR inh: blocks human ALR sulfhydryl oxidase activity; P55789; purified ALR, DTT oxidation, H2O2 HRP-luminol luminescence; inhibition, % (test concentration not listed); hit rate 3.8% among 290,000;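 active = mean replicate inhibition above about 79%, with every replicate also reaching it, limit read from the data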
APOBEC3A inh: blocks human APOBEC3A ssDNA deamination | P31941 | recombinant A3A, FAM/TAMRA ssDNA deamination fluorescence | hit rate 0.41% among 330,000 | inhibition, % at 20 µM;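 active = at least 40% inhibition at 20 µM here, with at most 30% in a related deaminase screen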
NRP1-CendR mod: modulators of CendR peptide binding to human neuropilin-1; O14786; FAM-RPARPAR peptide binding to NRP-1, fluorescence polarization; inhibition, % at 25 µM; hit rate 0.85% among 360,000; AID 602438;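 active = inhibition or corrected inhibition above about 18%, plus a signal ratio from 0.5 to 1.5, limit read from the data, passing the limit was not always enough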
A3G deaminase: blocks human APOBEC3G single-stranded DNA deamination | hit rate 0.28% among 330,000 | inhibition, % at 20 µM | recombinant A3G, ssDNA deamination FAM/TAMRA fluorescence | AID 493012 | Q9HC16;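 active = inhibition of at least 40% at 20 µM, with no more than 30% in the related APOBEC3A deaminase screen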
Target sequence (Q9HC16 whole entry, looked up): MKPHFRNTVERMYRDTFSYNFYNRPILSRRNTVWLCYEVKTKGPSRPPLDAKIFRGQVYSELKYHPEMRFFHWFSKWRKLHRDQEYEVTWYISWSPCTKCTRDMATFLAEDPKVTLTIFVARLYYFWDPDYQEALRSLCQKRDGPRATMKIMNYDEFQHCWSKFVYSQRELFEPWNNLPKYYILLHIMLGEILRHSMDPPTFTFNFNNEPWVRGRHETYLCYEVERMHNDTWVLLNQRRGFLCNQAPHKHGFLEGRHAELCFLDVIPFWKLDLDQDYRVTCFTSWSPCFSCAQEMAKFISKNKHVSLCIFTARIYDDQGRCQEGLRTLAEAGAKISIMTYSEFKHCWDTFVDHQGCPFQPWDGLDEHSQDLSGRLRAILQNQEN
Yeast superoxide: caloric restriction mimetics inhibiting age-related superoxide in yeast | S. cerevisiae aged cells, superoxide DHE fluorescence; stronger effect = lower value | superoxide response (% of plate mean), % at 10 µM | hit rate 0.18% among 330,000;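 active = superoxide response under a set limit, about three screen SD below normal, cut at about 65% in these data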;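 note: yeast aged for seven days with compound at 30 °C before DHE staining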
A3A conf: confirmation of human APOBEC3A DNA deaminase inhibitors; recombinant A3A, ssDNA deaminase UDG fluorescence assay; hit rate 63% among 1,400; inhibition, % at 20 µM; shares compounds with APOBEC3A inh;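 active = inhibition reaching a set limit, 80% of the first screen's cutoff, at 20 µM in any replicate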
UDG ctr A3A: counter-screen for APOBEC3A inhibitors: UDG; UDG counterscreen, FAM/TAMRA uracil oligo fluorescence; 1,000 tested, under 10 active; inhibition, % at 20 µM; shares compounds with APOBEC3A inh; call rule not given here
Of the large screens only hits and unclear results are named; the others gave an inactive call (follow-up assays come after a bar, where shown). This is a sample that favours compounds with a hit; in the whole collection about 5.2% have one here.

O=C(NCCOc1ccc(F)cc1)C1CCN(S(=O)(=O)c2ccccc2)CC1	none
O=C(CNC(=O)c1cccc(Br)c1)N/N=C/c1cn[nH]c1-c1ccccc1	none
O=C1CN=C(Nc2ccccc2Cl)N1Cc1ccc2c(c1)OCO2	APOBEC3A inh 96 (no result: ALR inh) | A3A conf inactive | UDG ctr A3A inactive
CCOP(=O)(OCC)C(NCc1ccccc1)c1ccc(Br)cc1 (stereo not given)	none
C[n+]1ccccc1Nc1cc([N+](=O)[O-])ccc1N	APOBEC3A inh 63.4 (no result: ALR inh) | A3A conf 70.2 | UDG ctr A3A inactive
CN1CCN(CC(=O)Nc2sc3c(c2C(=O)Nc2ccccc2)CCCC3)CC1	APOBEC3A inh 56.7 | A3A conf 42.5 | UDG ctr A3A inactive
Cc1cc(/C=N/NC(=O)C(O)(c2ccccc2)c2ccccc2)c(C)n1-c1cccc(C(=O)O)c1	APOBEC3A inh 45 (no result: ALR inh) | A3A conf inactive
C[n+]1c(/C=C/c2ccc(O)cc2)ccc2ccccc21	ALR inh 98.9, APOBEC3A inh 57.3 | A3A conf 75.3 | UDG ctr A3A inactive
CC(C)NC(=O)Nc1ccc2c(c1)C(=O)N([C@H](C)CO)C[C@H](C)[C@@H](CN(C)C(=O)Nc1ccc(C(F)(F)F)cc1)O2	none (no result: M18AAP inhibitor)
C[N+](C)(C)CCCCCC(=O)/C=N/O	APOBEC3A inh 53 | A3A conf 66 | UDG ctr A3A inactive
C[n+]1cnn2c1SCC1(COC1)C2	APOBEC3A inh 45.4 | A3A conf 85.0 | UDG ctr A3A inactive
CCN(CC)S(=O)(=O)c1cccc(C(=O)Nc2ccc(S(=O)(=O)NC3=NCCCCC3)cc2)c1	APOBEC3A inh 55.1 (no result: M18AAP inhibitor) | A3A conf inactive
COc1ccccc1N1C(=O)C2CC(C)=C(C)CC2C1=O (stereo not given)	none
CSc1ccc(CNc2ccccn2)cc1	APOBEC3A inh 48 | A3A conf inactive
CNC(=O)c1cc2c(s1)CCCCCC2	none
O=C(O)c1cc(-c2ccc(/C=C3\NC(=O)N(c4ccccc4)C3=O)o2)ccc1Cl	APOBEC3A inh 58.4 | A3A conf 35.2 | UDG ctr A3A inactive
CC(C)(C)Cc1cc(N)on1	none (no result: ALR inh)
O=C(O)c1ccc(N/N=C/C=C/c2ccc([N+](=O)[O-])o2)cc1	APOBEC3A inh 48 | A3A conf 41
CCn1c(C)cc(=S)c2ccccc21	none
O=C(NCc1ccco1)c1nc(-c2ccc(F)cc2)no1	APOBEC3A inh 40 | A3A conf inactive | UDG ctr A3A inactive
C=CCn1c(SCC(=O)N(CCC)C2CCS(=O)(=O)C2)nnc1-c1ccccc1OC (stereo not given)	none (no result: M18AAP inhibitor)
Oc1ccccc1-c1cc(-c2ccccc2)n[nH]1	none (no result: M18AAP inhibitor)
CCOc1c(C=C(C#N)C#N)c2ccccc2n1CC	ALR inh 99, APOBEC3A inh 42 | A3A conf inactive | UDG ctr A3A inactive
CCOC(=O)COc1nc(C)c(Br)c(OC)n1	none
COc1ccc2sc(NC(=O)c3ccco3)nc2c1	APOBEC3A inh 61 | A3A conf 48 | UDG ctr A3A inactive
CCc1ccc(NS(=O)(=O)c2ccc(C)c(C(=O)N3CCOCC3)c2)cc1	APOBEC3A inh 75 | A3A conf 91 | UDG ctr A3A inactive
COC(=O)C(C)N1C(=O)S/C(=C\c2ccc(-c3ccc(C(=O)O)cc3C)o2)C1=O (stereo not given)	ALR inh 98, APOBEC3A inh 51 | A3A conf 62 | UDG ctr A3A inactive
CCOC(=O)c1c(NC(=O)c2ccc(N3C(=O)[C@@H]4[C@H](C3=O)[C@H]3C=C[C@@H]4C3)cc2)sc2c1CC(C)CC2 (stereo not given in full)	APOBEC3A inh 91 | A3A conf inactive | UDG ctr A3A inactive
CCCc1nc2ccccc2c(C(=O)N(CC)CC(=O)NCc2cccs2)c1CC	APOBEC3A inh 50 (no result: M18AAP inhibitor, ALR inh, Yeast superoxide) | A3A conf inactive
COc1ccc(-n2cc(-c3ccc(Cl)cc3)[nH]c2=S)cc1	none
COc1ccc(C(CNC(=O)c2ccc(Cl)s2)N2CCOCC2)cc1 (stereo not given)	none (no result: M18AAP inhibitor)
Nc1cc(N)nc(SCC(=O)Nc2ccccc2)n1	none

Assay outcomes: PubChem, several laboratories
